# According to the antibiotic and cytotoxicity screens of Wong et al. (2023):
# Screen size: about 39,000 compounds; about 3,300 (8.5%) were called active. For the sample, actives were picked, then their nearest neighbours and some compounds at random.
# Test system: HepG2
# Assay: cytotoxicity call (relative viability < 0.9)
# Settings: 10 µM
row,SMILES,cytotoxicity call
1,COc1ccc(CN(C)C[C@H]2Oc3ccc(NC(=O)Nc4ccc(C(F)(F)F)cc4)cc3C(=O)N([C@H](C)CO)C[C@@H]2C)cc1,inactive
2,C[C@@H]1CN([C@@H](C)CO)C(=O)c2cc(NC(=O)Nc3ccc4c(c3)OCO4)ccc2O[C@@H](C)CCCCO[C@H]1CN(C)Cc1ccc2c(c1)OCO2,inactive
3,CC(C)(C)[S@](=O)N1Cc2cc(C(=O)N3CCCCC3)nc(-c3cccc(-c4cccc(C#N)c4)c3)c2[C@@H]1CCO,inactive
4,C[C@@H]1CCCCO[C@@H](CN(C)C(=O)Nc2cccc3ccccc23)[C@H](C)CN([C@H](C)CO)C(=O)c2cc(NS(=O)(=O)c3ccccc3)ccc2O1,active
5,CCCC1CCC(c2ccc(OC(=O)c3ccco3)cc2)CC1 (stereo not given),inactive
6,CNC[C@@H]1OCCCC[C@@H](C)Oc2ccc(NC(=O)CCCN(C)C)cc2C(=O)N([C@H](C)CO)C[C@H]1C,inactive
7,COc1ccc([Si](C)(C)[C@H]2[C@H](CCO)O[C@@]3(C(=O)N(Cc4ccccc4)c4ccc(N5CCCCC5=O)cc43)[C@@H]2C)cc1,inactive
8,C[C@H]1CCCCO[C@@H](CN(C)Cc2ccncc2)[C@@H](C)CN([C@@H](C)CO)C(=O)c2cc(NC(=O)Cc3ccccc3)ccc2O1,inactive
9,O=C(O)c1ccc(N[C@@H]2O[C@H](CO)[C@@H](O)[C@H](O)[C@H]2O)cc1,inactive
10,O=C(C1CCC1)N1CCOCC1,inactive
11,Cc1ccc(S(=O)(=O)Nc2ccc3c(c2)C(=O)N([C@H](C)CO)C[C@H](C)[C@H](CN(C)Cc2ccc(Cl)c(Cl)c2)O3)cc1,active
12,C[C@@H](O)C#Cc1cnc2c(c1)C(=O)N([C@@H](C)CO)C[C@H](C)[C@@H](CN(C)C(=O)CN1CCOCC1)O2,inactive
13,Cc1noc(C)c1S(=O)(=O)Nc1ccc2c(c1)CC(=O)N([C@H](C)CO)C[C@H](C)[C@@H](CN(C)S(=O)(=O)c1ccc(Cl)cc1)O2,inactive
14,C[C@H](CO)N1C[C@H](C)[C@H](CN(C)S(=O)(=O)c2ccc(F)cc2)Oc2cc(C#Cc3ccncc3)ccc2S1(=O)=O,active
15,C[C@@H]1CCCCO[C@@H](CN(C)C(=O)Nc2ccccc2)[C@H](C)CN([C@@H](C)CO)C(=O)c2cc(NC(=O)Cc3ccccc3)ccc2O1,inactive
16,Cc1ccc(S(=O)(=O)N(C)C[C@H]2Oc3cc(Br)ccc3S(=O)(=O)N([C@@H](C)CO)C[C@H]2C)cc1,inactive
17,C[C@@H]1CN([C@@H](C)CO)C(=O)c2cc(NC(=O)Cc3ccccc3)ccc2O[C@@H](C)CCCCO[C@H]1CN(C)S(=O)(=O)c1cccs1,inactive
18,CCNC(=O)c1cc2c(c(-c3cccc(-c4cc5ccccc5o4)c3)n1)[C@@H](CCO)N(C(=O)NC(C)C)C2,inactive
19,COc1ccc(CN(C)C[C@H]2OCCCC[C@H](C)Oc3ccc(NS(=O)(=O)c4ccc(OC)cc4)cc3C(=O)N([C@H](C)CO)C[C@H]2C)cc1,inactive
20,COc1cccc2c1C(=O)c1c(O)c3c(c(O)c1C2=O)CC(O)(C(=O)CO)CC3OC1CC(N)C(O)C(C)O1.Cl (stereo not given),active
21,Cc1ccc(S(=O)(=O)N(C)C[C@H]2Oc3ccc(NS(=O)(=O)c4cccs4)cc3C(=O)N([C@H](C)CO)C[C@@H]2C)cc1,inactive
22,COc1ccc(C(=O)Nc2cccc(CN3C(=O)[C@@]4(O[C@@H](CC(=O)N5CCC[C@H]5CO)[C@H]([Si](C)(C)c5ccc(OC)cc5)[C@H]4C)c4ccccc43)c2)cc1,inactive
23,Cc1ccc(S(=O)(=O)Nc2cccc3c2O[C@@H](CN(C)Cc2ccc(Oc4ccccc4)cc2)[C@H](C)CN([C@H](C)CO)C3=O)cc1,inactive

row,SMILES,cytotoxicity call
1,COc1ccc(S(=O)(=O)Nc2cccc3c2O[C@H](CN(C)Cc2ccc(Oc4ccccc4)cc2)[C@@H](C)CN([C@H](C)CO)C3=O)cc1,inactive
2,CS(C)(=O)=O,active
3,COc1ccc(NC(=O)Nc2ccc3c(c2)C(=O)N([C@@H](C)CO)C[C@H](C)[C@@H](CN(C)C(=O)C2CCCCC2)OCCCC[C@@H](C)O3)cc1,inactive
4,CC(C)NC(=O)N(C)C[C@H]1Oc2ccc(NS(=O)(=O)c3ccccc3)cc2C(=O)N([C@@H](C)CO)C[C@H]1C,inactive
5,C[C@H](CO)N1C[C@H](C)[C@@H](CN(C)Cc2ccc(C(F)(F)F)cc2)OCCCC[C@H](C)Oc2ccc(NC(=O)Nc3ccc4c(c3)OCO4)cc2C1=O,inactive
6,C=CCOC(=O)[C@@H]1[C@H]2C(=O)O[C@H](c3ccccc3)[C@H](c3ccccc3)N2[C@H](c2ccc(OCCOC(=O)NCCCCCC(=O)NO)cc2)[C@]12C(=O)Nc1ccc(I)cc12,inactive
7,C[C@@H]1CCCCO[C@@H](CN(C)Cc2ccc3c(c2)OCO3)[C@H](C)CN([C@@H](C)CO)C(=O)c2cc(NS(=O)(=O)c3ccccc3)ccc2O1,inactive
8,C[C@H]1CCCN(C(=O)N2c3ccccc3Sc3ccccc32)C1,inactive
9,N=C1CCCN1Cc1[nH]c(=O)[nH]c(=O)c1Cl,inactive
10,C[C@H](CO)N1C[C@H](C)[C@H](CN(C)Cc2ccc(-c3ccccc3)cc2)Oc2ccc(NS(=O)(=O)c3ccccc3)cc2CC1=O,active
11,C[C@H](CO)N1C[C@H](C)[C@H](CN(C)C(=O)Nc2ccccc2)Oc2ccc(NS(C)(=O)=O)cc2CC1=O,inactive
12,COc1cc(OC)cc(C(=O)OCCCN2CCN(CCCOC(=O)c3cc(OC)cc(OC)c3)CC2)c1,inactive
13,COc1ccc(NC(=O)N(C)C[C@H]2OCc3cnnn3CCCC(=O)N([C@H](C)CO)C[C@H]2C)c(OC)c1,inactive
14,CN1CCN(C(=O)C[C@@H]2CC[C@@H]3[C@H](COC[C@H](O)CN3C(=O)Nc3cc(Cl)cc(Cl)c3)O2)CC1,inactive
15,C[C@@H]1CCCCO[C@@H](CN(C)S(=O)(=O)c2ccc(Cl)cc2)[C@@H](C)CN([C@H](C)CO)C(=O)c2cc(NC(=O)CCC(F)(F)F)ccc2O1,inactive
16,C[C@@H]1CN([C@H](C)CO)C(=O)CCCn2cc(nn2)CO[C@H]1CN(C)S(=O)(=O)c1ccc2c(c1)OCCCO2,inactive
17,C[C@@H]1CCCCO[C@H](CN(C)S(=O)(=O)c2cccs2)[C@H](C)CN([C@@H](C)CO)C(=O)c2cc(NS(=O)(=O)c3ccc(Cl)cc3)ccc2O1,active
18,Cc1ccc(S(=O)(=O)N(C)C[C@@H]2Oc3c(NC(=O)C4CC4)cccc3C(=O)N([C@H](C)CO)C[C@@H]2C)cc1,inactive
19,COc1ccc(CN(C)C[C@@H]2Oc3ccc(NC(=O)Nc4cccc5ccccc45)cc3CC(=O)N([C@@H](C)CO)C[C@@H]2C)cc1,active
20,Cc1ccc(S(=O)(=O)Nc2ccc3c(c2)C(=O)N([C@@H](C)CO)C[C@H](C)[C@H](CN(C)Cc2ccc(C(F)(F)F)cc2)O3)cc1,inactive
21,C[C@H]1CN([C@@H](C)CO)C(=O)c2cc(NC(=O)Nc3cccc4ccccc34)ccc2O[C@H]1CN(C)Cc1ccc(C(=O)Nc2ccccc2N)cc1,inactive
22,Cc1ccc(S(=O)(=O)Nc2ccc3c(c2)CC(=O)N([C@@H](C)CO)C[C@H](C)[C@H](CN(C)Cc2ccc(C(F)(F)F)cc2)O3)cc1,inactive
